Several values for one entry are separate records, joined by “and”; a condition that tells them apart may be missing. Equal values may be shown once. The whole screen tested about 330,000 compounds, of which about 2,600 (0.79%) were called active.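 The calls were made as follows: active = mean ATP rescue above about 67%, or every replicate alone reaching that limit (limit read from the data, passing the limit was not always enough); inconclusive = no clear call, values can overlap the other calls; inactive = mean under the limit and some replicate under it.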 This excerpt belongs to a sample that is enriched for actives. Where a structure was tested more than once in an assay, its records may differ in their call.

The assay can be described thus: suppressors of statin myotoxicity in C2C12 myotubes, primary screen, cell-based, single point, plate reader (AID 602340).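 Also: myotubes were challenged with 10 µM simvastatin during compound exposure.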 The following applies: C2C12 myotubes + simvastatin, ATP luminescence, 48 h; at 7.49 µM; stronger effect = higher value; scaled: DMSO 0, geranylgeraniol control 100.
As for `Cc1cccc(C)c1N1CCN(S(=O)(=O)N2CCCCC2)CC1`, the rescue of ATP level is -15% (inactive).
In the case of `O=C(Nc1ccccc1F)N[C@@H]1CC[C@H](CC(=O)N2CCCCC2)O[C@H]1CO` it was 4.38% (inactive).
On to `CCCNC(=O)N(C)C[C@H]1Oc2cc(C#CC(C)(C)O)ccc2S(=O)(=O)N([C@H](C)CO)C[C@@H]1C`, for which the rescue of ATP level was 1.69% (inactive).
Then `C/C(=N/NC(=O)c1cc(Cl)ccc1O)C12CC3CC(CC(C3)C1)C2`, with 173% (active).
Then `CCOc1ccc(CCNC(=O)Nc2ccccc2)cc1OCC`, with 1.69% (inactive); and `C[C@@H]1CCCCO[C@H](CN(C)C(=O)Nc2cccc3ccccc23)[C@@H](C)CN([C@H](C)CO)C(=O)c2cc(NS(=O)(=O)c3cccs3)ccc2O1`, with -12.1% (inactive); and `COc1ccc(NC(=O)c2cc(-c3cc(OC)c(OC)c(OC)c3)nc3ccccc23)c(OC)c1`, with -9.57% (inactive).
Take `O=C(c1ccco1)N(Cc1nc2ccccc2c(=O)[nH]1)C1CCCC1`: the rescue of ATP level was 69.1% (active).
Regarding `CCOC(=O)c1c(-c2ccccc2)oc2ccc(OCC(N)=O)cc12`, the rescue of ATP level is -0.453% (inactive).
Then `N#CCC(=O)Nc1ccc(C(=O)OCC(=O)Nc2sc3c(c2C#N)CCCC3)cc1`, with 4.12% (inactive); and `O=C(C[C@H]1C=C[C@H](NC(=O)NC2CCCCC2)[C@H](CO)O1)NCc1ccccc1`, with 2.53% (inactive); and `O=C(c1cc(-c2cccs2)on1)N1CCCCC1`, with 36% (inactive).
Then `CCOC(=O)c1cc2ccccc2n1CC(=O)c1ccccc1`, with 14.7% (inactive); and `CCCNC(=O)N1[C@@H]2CN(C)c3ccccc3[C@@H]2[C@@H]1CO`, with 9.21% (inactive); and `O=C(Nc1ccccc1F)N[C@@H]1CC[C@H](CCNC(=O)C2CC2)O[C@@H]1CO`, with 3.31% (inactive).
In the case of `CC(C)NC(=O)NC(=O)COC(=O)c1ccc(NC(=O)CC#N)cc1` it was 113% (active).
`CCCNC(=O)N[C@@H]1CC[C@@H](CCn2cc(C3CC3)nn2)O[C@@H]1CO`: the rescue of ATP level was 4.61% (inactive).
In the case of `CCCC#Cc1cnc2c(c1)C(=O)N([C@H](C)CO)C[C@@H](C)[C@@H](CN(C)C(=O)Nc1ccccc1OC)O2`, the rescue of ATP level is 11.6% (inactive).
Then `Cc1noc(C)c1S(=O)(=O)N(C)C[C@@H]1Oc2c(NS(=O)(=O)c3cn(C)cn3)cccc2C(=O)N([C@@H](C)CO)C[C@H]1C`, with 5.29% (inactive).
In the case of `O=C(NCc1nnnn1-c1ccc(Cl)cc1)c1ccc([N+](=O)[O-])o1` it was 89% (active); in that of `O=C(C[C@@H]1C[C@H]2c3cc(NC(=O)Nc4ccccc4)ccc3O[C@H]2[C@@H](CO)O1)NC1CCCCC1`, 4.79% (inactive).
Then `Clc1ccccc1SCc1nc2ccccc2[nH]1`, with 91.4% (active).
For `O=C(O)CC(Cn1cnnn1)c1ccccc1` (configuration not stated), the rescue of ATP level was 7.4% (inactive).
Then `Cc1ccc(-c2csc(-c3c[nH]c4ccccc34)n2)cc1`, with 102% (active); and `Nc1ccc(C(=O)OCC(=O)NC2CCS(=O)(=O)C2)cc1[N+](=O)[O-]` (configuration not stated), with -3.1% (inactive).
Take `Cc1ccc(S(=O)(=O)N/N=C\c2cc3c(cc2[N+](=O)[O-])OCO3)cc1`: the rescue of ATP level was 2.88% (inactive).
As for `Cc1c(Br)cc(C(=O)N2CCCCCC2)c(C)c1C`, the rescue of ATP level is 115% (active).
In the case of `C[C@H](CO)N1C[C@H](C)[C@H](CN(C)Cc2ccncc2)Oc2ccc(NS(=O)(=O)c3cn(C)cn3)cc2C1=O` it was -11.2% (inactive); in that of `C[C@@H]1CN([C@@H](C)CO)C(=O)c2cccc(NS(=O)(=O)c3ccc(F)cc3)c2O[C@H]1CN(C)C(=O)NC1CCCCC1`, 88.2% (active) and -10.4% (inactive).
`C/C=C/c1ccc2c(c1)O[C@@H](CN(C)C(=O)C1CCOCC1)[C@H](C)CN([C@H](C)CO)S2(=O)=O`: the rescue of ATP level is 7.79% (inactive).
Then `CCCNC(=O)N1C[C@H](C)[C@@H](OC)CN(C)C(=O)c2ccc(NS(C)(=O)=O)cc2OC[C@@H]1C`, with -0.593% (inactive); and `C[C@H]1CN([C@@H](C)CO)S(=O)(=O)c2ccc(C#Cc3ccccc3F)cc2O[C@@H]1CN(C)C(=O)c1ccc2c(c1)OCO2`, with -14.8% (inactive).
Then `CN(C)C(=O)c1cccc(-c2ccc3c(c2)[C@H]2[C@H](CCN2S(=O)(=O)c2cn(C)cn2)[C@@H](CO)N3)c1`, with 13.8% (inactive); and `COc1ccccc1CNC(=O)COC(=O)c1sc(C)nc1C`, with -4.29% (inactive).
Regarding `CCn1nnnc1SCC(=O)Nc1ccc(N(C)C)cc1`, the rescue of ATP level is -19% (inactive).
With `C[C@@H]1CCCCO[C@@H](CN(C)S(C)(=O)=O)[C@H](C)CN([C@@H](C)CO)C(=O)c2cc(NS(=O)(=O)c3ccc(F)cc3)ccc2O1`, the rescue of ATP level was 132% (active).
Then `CC(=O)Nc1ccc(C(=O)CSc2nnc(Cc3ccccc3)o2)cc1`, with 1.31% (inactive); and `Cc1cc(C)c2c(-n3cccc3)c(C(=O)NNS(=O)(=O)c3ccc(F)cc3)sc2n1`, with 7.07% (inactive); and `COc1ccc(NC(=O)N(C)C[C@H]2Oc3ncc(C#C[C@@H](C)O)cc3C(=O)N([C@H](C)CO)C[C@H]2C)cc1`, with 12.8% (inactive) and -6.34% (inactive) and 21.2% (inactive).
Then `COc1cc(=O)[nH]c(=O)n1C(=O)Cc1ccccc1`, with 89.8% (active); and `C[C@@H]1CN([C@H](C)CO)C(=O)Cc2cc(NC(=O)CCC(F)(F)F)ccc2O[C@@H]1CN(C)Cc1ccncc1`, with -15.3% (inactive); and `O=C(C[C@H]1CC[C@@H]2NC[C@H](O)COC[C@H]2O1)NCCN1CCCCC1`, with -1.01% (inactive).

Values taken from PubChem BioAssay AID602340 (Broad Institute, 2012).
